Assay outcomes (PubChem BioAssay)
CHX counter: counter-screen for Shiga toxin inhibitors: cycloheximide protein synthesis inhibition; cell reporter, cycloheximide protein synthesis inhibition counterscreen; max response, %; hit rate 12% among 300,000; in the data active = max response mostly above about 13%, no sharp cut-off; inactive = mostly below about 14%; also: read at 38.3 µM for the half of the compounds with a filed dose; 0% is about no effect
Shiga inhibitor: Shiga toxin inhibition. Vero cells, Shiga toxin protein synthesis inhibition reporter. inhibition, % at 38.7 µM. hit rate 9.2% among 290,000; in the data active = inhibition mostly above about 28%, no sharp cut-off; inactive = mostly below about 43%; also: 0% is about no effect
Sm TGR inh: blocks Schistosoma mansoni thioredoxin glutathione reductase. purified TGR, DTNB reduction, TNB absorbance 405 nm. Potency, µM (doses to about 114 µM), inactives show at the top dose activity change, negative = inhibition, usual class: inhibitors. hit rate 3% among 360,000. AID 485364; also: potency is read from the fitted curve at half-maximal effect; % is scaled to controls: 0 for no effect and ±100 for the full control effect; nearly all actives have a fitted effect of over 60% in size
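First, TGR (20 nM dispensed) and NADPH were mixed with compound. Second, a 15 min room-temperature incubation followed. Third, further NADPH and then DTNB were added to start the reaction. Finally, TNB absorbance was monitored kinetically.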
LmPK inh: blocks Leishmania mexicana pyruvate kinase activity; purified LmPK, Kinase-Glo ATP luminescence, 1 h; hit rate 0.37% among 290,000; Potency, µM (highest dose often 57.5 µM), for the others: at the top dose activity change, negative = inhibition, actives largely listed as inhibitors; Q27686; AID 1721; also: potency is read from the fitted curve at half-maximal effect; % is scaled to controls: 0 for no effect and ±100 for the full control effect
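Purified LmPK (0.1 nM) converted ADP (0.1 mM) to ATP with PEP (0.5 mM) in imidazole buffer pH 7.2 with KCl and MgCl2, 1 h at room temperature. ATP was read by Kinase-Glo luminescence; data normalized to uninhibited and no-enzyme controls.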
FBPA Giardia inh: inhibitors of Giardia lamblia fructose-1,6-bisphosphate aldolase; purified Giardia FBPA; Potency, µM (highest dose often 59.6 µM), inactives show at the top dose activity, negative = inhibition, usual class: inhibitors; hit rate 0.71% among 290,000; AID 2451; also: potency is read from the fitted curve at half-maximal effect; % is scaled to controls: 0 for no effect and ±100 for the full control effect; nearly all actives have a fitted effect of over 55% in size
Target sequence (A8B2U2 whole entry, looked up): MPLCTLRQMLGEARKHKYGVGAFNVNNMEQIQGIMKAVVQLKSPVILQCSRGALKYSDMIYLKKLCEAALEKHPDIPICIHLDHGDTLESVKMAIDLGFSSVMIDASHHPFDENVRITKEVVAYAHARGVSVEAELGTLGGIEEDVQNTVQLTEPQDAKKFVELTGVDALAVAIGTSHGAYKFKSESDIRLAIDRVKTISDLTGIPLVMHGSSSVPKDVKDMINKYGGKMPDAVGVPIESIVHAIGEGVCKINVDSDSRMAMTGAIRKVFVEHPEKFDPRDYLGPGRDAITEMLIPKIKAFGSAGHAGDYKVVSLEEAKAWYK
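Giardia FBPA (40 nM reagent) was preincubated 10 min at RT with compound (up to 57.5 uM final), then substrate plus GAPDH/TPI/NAD/arsenate coupling system with diaphorase/resazurin was added; resorufin fluorescence (525/598 nm) was read after 20 min.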
Tb PYK inh: blocks Trypanosoma brucei pyruvate kinase; Potency, µM (doses to about 76.8 µM), without a hit: at the top dose activity, negative = inhibition, actives largely listed as inhibitors; Q57TT1; hit rate 0.12% among 410,000; TbPYK enzyme, Kinase-Glo Plus ATP luminescence, 45 min; also: potency is read from the fitted curve at half-maximal effect; % is scaled to controls: 0 for no effect and ±100 for the full control effect; nearly all actives have a fitted effect of over 50% in size
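Assay buffer: 50 mM TEA pH 7.2, 100 mM KCl, 10 mM MgCl2, 0.05% BSA, 0.01% Tween-20. Pyruvate kinase from T. brucei plus substrate met compound, then ADP (130 uM final). Luminescence was read post 45 min RT.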
Numbers without * were called inactive; ? = inconclusive; / = not tested or not shown; + = active, no number; [ ] = another dose, or the depositor's remark. This excerpt belongs to a sample that is enriched for hits. Unless noted, calls follow the shape of the dose curve; as a rule, active = well fitted curve in the direction sought with a large enough effect; inconclusive = small, poorly fitted or top-dose-only effect, or another doubt; inactive = no such curve, though single readings can be large; an effect the other way counts as inactive or inconclusive.

SMILES	CHX counter	Shiga inhibitor	Sm TGR inh	LmPK inh	FBPA Giardia inh	Tb PYK inh
O=C(/C=C/c1ccc(O)c(O)c1)c1ccccc1O	41.2*	72.4*	?	?	-26.7%	-23.3%
CCCC(C(=O)NC1CCCC1)N(CC1CCCO1)C(=O)CNS(=O)(=O)c1ccccc1 (stereo not drawn)	7.9	-1.8	-8.7%	-2.4%	-0.4%	3.0%
CCOc1ccc(-c2nc(CSCC(=O)NCCc3ccccc3)c(C)o2)cc1	/	/	-30.9%	/	/	4.5%
CCCn1nnnc1NC(=O)c1ccc2ccccc2c1	5.7	-5.0	4.5%	-1.0%	1.1%	-9.6%
Nc1nc(NCc2ccco2)nc(Nc2ccccc2)c1[N+](=O)[O-]	-2.4	-6.0	-13.5%	4.3%	3.3%	2.7%
Cc1ccc2nc(NC(=O)[C@H](C)N3C(=O)C4CC=CCC4C3=O)sc2c1 (stereo partly drawn)	32.6*	36.8*	2.2%	1.5%	1.3%	1.3%
Cc1ccc2nc(NC(=O)CSCC(=O)OCC(=O)c3ccccc3)sc2c1	18.4*	15.0	?	2.4%	-0.2%	-2.2%
CN(C)c1ccc(C2C=C(c3ccccc3)Nc3nnnn32)cc1 (stereo not drawn)	/	/	0.7%	/	/	-12.0%
O=C1N/C(=C/c2ccsc2)C(=O)N1c1ccccc1	26.0*	47.2*	/	1.7%	2.2%	1.3%
Cc1cccc(C)c1NC(=O)CCSc1nc(-c2ccc3c(c2)OCO3)cc(C(F)(F)F)n1	/	/	-1.8%	/	/	3.1%
CC(=O)c1cccc(NC(=S)NC(=O)c2cccc(C)c2)c1	39.8*	82.9*	28.2µM*	-1.0%	-21.5%	-7.1%
O=C(NN1CCOCC1)c1ccccc1Br	-1.7	4.7	3.2%	5.1%	-3.9%	-18.6%
NC(=O)c1cc([N+](=O)[O-])ccc1NCCc1ccccc1	+	1.3	1.5%	6.6%	3.1%	-0.1%
COCCN1Cc2cccc(C(=O)Nc3ccc4c(c3)OCCO4)c2C1=O	30.9*	65.1*	-3.1%	1.5%	-9.7%	0.7%
O=C1c2ccccc2C(O)(Cc2ccccc2)N1Cc1ccco1 (stereo not drawn)	-2.3	16.9	44.7µM*	2.3%	0.6%	-12.2%
NS(=O)(=O)c1ccc(CNC(=O)Cc2ccsc2)cc1	/	/	/	/	/	3.9%
CN(C)C(Cc1ccccc1)C(=O)c1ccc(-c2ccccc2)cc1 (stereo not drawn)	8.0	-2.6	-23.5%	-0.6%	1.6%	-5.7%
COc1ccccc1C(=O)N1CCC(c2c[nH]c3ccccc23)(c2c[nH]c3ccccc23)CC1	/	/	6.3%	/	/	3.9%
CCn1nc(NC(=O)c2ccco2)c2cc3cc(C)ccc3nc21	9.8*	28.0	-35.3%	8.2%	-1.8%	0.2%
Cc1ccc(C)c(N2CCN(Cc3csc(C)c3)CC2)c1	/	/	-0.4%	/	/	5.6%
COc1ccc(NC(=O)Nc2ccc3c(c2)C(=O)N([C@@H](C)CO)C[C@@H](C)[C@@H](CN(C)S(=O)(=O)c2cccs2)O3)cc1	/	/	/	/	/	6.1%
CC(OC(=O)c1ccc(-c2ccc([N+](=O)[O-])cc2)o1)C(=O)NC(N)=O (stereo not drawn)	4.7	12.7	4.47µM*	-3.0%	0.7%	-7.4%
O=C(/C=C/c1ccc(Br)cc1)NCc1cccs1	50.3*	112.1*	5.6%	2.0%	-6.3%	3.1%
Cc1ccc2nc(NC(=O)CCCC(=O)O)sc2c1	-3.1	5.6	2.9%	-4.7%	10.2%	3.2%
CSCCNC(=O)C1(C)CCN1C(=O)c1sccc1C (stereo not drawn)	/	/	/	/	/	2.7%
CCCCOc1ccc(C(=O)N(Cc2nc(-c3ccc(Cl)cc3)no2)C(C)C)cc1	/	/	3.0%	/	/	-6.1%
Cc1nc(N)sc1-c1csc(N(C)c2ccc(O)cc2)n1	23.4*	66.0*	?	0.1%	-23.5%	-13.2%
COc1cc(/C=N/Nc2nncc3ccccc23)cc(OC)c1OC	39.4*	87.4*	-10.3%	-13.1%	4.5%	-3.6%
